Measured values from PubChem BioAssay (Tox21).
Values without a mark were called inactive. Results filed as inconclusive are left out. Entries that show only a call come without a potency. Active and inactive are the calls of the source. Calls follow the shape of the full dose curve.

These compounds were tested against Acetylcholinesterase (Homo sapiens) (UniProt P22303) (assay: Acetylcholinesterase (AChE) small molecule antagonists: colormetric cell-based qHTS assay (AID 1347395; also: nearly all actives have a fitted effect of over 30% in size)). Details: SH-SY5Y cells AChE activity, colorimetric (Ellman); series mostly up to 115 µM.
Summary of the method: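 Colorimetric readout: DTNB quantifies thiocholine from acetylthiocholine hydrolysed by endogenous AChE of SH-SY5Y cells (2,000/well, plated overnight). Compound pretreatment 30 min, substrate incubation 90 min, both 37 C.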

Acetylcholinesterase (Homo sapiens), sequence (P22303 whole entry, looked up): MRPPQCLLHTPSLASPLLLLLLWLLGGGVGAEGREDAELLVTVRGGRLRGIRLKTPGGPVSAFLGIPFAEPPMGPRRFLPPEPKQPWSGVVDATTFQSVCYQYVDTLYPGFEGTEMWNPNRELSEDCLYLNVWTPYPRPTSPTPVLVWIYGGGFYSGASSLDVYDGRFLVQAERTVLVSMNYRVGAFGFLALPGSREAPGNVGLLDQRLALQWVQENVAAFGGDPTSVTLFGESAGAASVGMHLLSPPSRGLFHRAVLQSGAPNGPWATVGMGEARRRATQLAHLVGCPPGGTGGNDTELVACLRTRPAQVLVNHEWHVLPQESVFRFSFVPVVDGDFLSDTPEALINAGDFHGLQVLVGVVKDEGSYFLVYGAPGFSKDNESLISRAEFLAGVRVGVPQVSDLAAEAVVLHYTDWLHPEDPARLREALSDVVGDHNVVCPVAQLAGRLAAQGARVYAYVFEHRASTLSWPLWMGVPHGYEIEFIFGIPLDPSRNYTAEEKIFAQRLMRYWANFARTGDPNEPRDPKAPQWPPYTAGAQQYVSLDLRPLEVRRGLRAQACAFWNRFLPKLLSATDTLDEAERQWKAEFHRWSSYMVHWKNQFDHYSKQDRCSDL

Row | Structure (SMILES) | Potency | activity, negative = inhibition | outcome
1 | Cc1ccc(S(=O)(=O)C(I)I)cc1 | inactive |  | 
2 | Cc1cccn2c(=O)c(-c3nnn[nH]3)cnc12 |  | -0.311% [at 23.6 µM] | 
3 | CCCO | inactive |  | 
4 | CCOC(=O)COC(=O)c1cc(Oc2ccc(C(F)(F)F)cc2Cl)ccc1[N+](=O)[O-] | inactive |  | 
5 | CCC(C)(C)C(=O)O | inactive |  | 
6 | COc1ccc(/C=C/S(=O)(=O)NC(=O)c2ccc(C)cc2Cl)cc1 | inactive |  | 
7 | CC(O)COC(C)(C)C (stereo not given) | inactive |  | 
8 | O=C(O)c1ccccc1-c1ccc(C(F)(F)F)cc1 | inactive |  | 
9 | CC(C)(C)C(=O)/C=C/c1ccc(Cl)cc1 | inactive |  | 
10 | CC(=O)OCCc1ccccc1 | inactive |  | 
11 | O=C1OC(CN2CCOCC2)CN1/N=C/c1ccc([N+](=O)[O-])o1 (stereo not given) | inactive |  | 
12 | N#CCCCC(C#N)CCC#N (stereo not given) | inactive |  | 
13 | COC(=O)CC#N | inactive |  | 
14 | COC(=O)/C=C\C(=O)O | inactive |  | 
15 | CC(C)c1cccc(C(C)C)c1NC(=O)NS(=O)(=O)c1cc(C(C)(C)O)co1 | inactive |  | 
16 | FC(F)OC(Cl)C(F)(F)F (stereo not given) | inactive |  | 
17 | CN1[C@@H]2CC[C@H]1CC(OC(=O)C(O)c1ccccc1)C2 (stereo not given in full) | inactive |  | 
18 | CCCCC(CC)C(=O)OC(C)C (stereo not given) | inactive |  | 
19 | CCc1ccc(C=O)cc1 | inactive |  | 
20 | CC(=O)SCC(CC(=O)c1ccc(C)cc1)C(=O)O (stereo not given) | inactive |  | 

Row | Structure (SMILES) | Potency | activity, negative = inhibition | outcome
21 | O=C(O)c1c(O)c(-c2ccccc2)nc2ccccc12 | inactive |  | 
22 | CCCCCCCCCCCCCCCCOP(=O)([O-])OCC[N+](C)(C)C | inactive |  | 
23 | O=C(O)/C=C(\CC(=O)O)C(=O)O | inactive |  | 
24 | C=COCCOCCOCCOC=C | inactive |  | 
25 | C1=COCCC1 | inactive |  | 
26 | CC/C=C\CCOC(=O)c1ccccc1 | inactive |  | 
27 | OCCN1CN(CCO)CN(CCO)C1 | inactive |  | 
28 | Oc1cccc2c(O)cccc12 | inactive |  | 
29 | C=C(C)C(=O)OCCCCCCCCCCOC(=O)C(=C)C | inactive |  | 
30 | O=C(CO)[C@@H](O)[C@H](O)[C@@H](O)CO | inactive |  | 
31 | CC(C)(C)C1(CCc2ccc(Cl)cc2)CO1 (stereo not given) | inactive |  | 
32 | CCCC(=O)O[C@]1(C(=O)CCl)[C@@H](C)C[C@H]2[C@@H]3CCC4=CC(=O)C=C[C@]4(C)[C@@]3(F)C(=O)C[C@@]21C | inactive |  | 
33 | CNCCCC1c2ccccc2C=Cc2ccccc21 |  |  | inactive
34 | CCN(CC)C(=O)/C(C#N)=C/c1cc(O)c(O)c([N+](=O)[O-])c1 | inactive |  | 
35 | Cc1cc(S(=O)(=O)O)ccc1N=Nc1c(O)ccc2ccccc12 | inactive |  | 
36 | CCC(=O)O[C@]1(C(=O)COC)[C@@H](C)C[C@H]2[C@@H]3CCC4=CC(=O)C=C[C@]4(C)C3(F)[C@@H](O)C[C@@]21C (stereo not given in full) | inactive |  | 
37 | C[C@H]1O[C@@H](O[C@H]2CC[C@@]3(C)[C@H](CC[C@@H]4[C@@H]3C[C@@H](O)[C@]3(C)[C@@H](C5=CC(=O)OC5)CC[C@]43O)C2)C[C@H](O)[C@@H]1O[C@H]1C[C@H](O)[C@H](O[C@H]2C[C@H](O)[C@H](O[C@@H]3O[C@H](CO)[C@@H](O)[C@H](O)[C@H]3O)[C@@H](C)O2)[C@@H](C)O1 | inactive |  | 
38 | COC(=O)c1ccc(NC(C)=O)cc1OC | inactive |  | 
39 | NS(=O)(=O)c1cc(C(=O)NN2C[C@H]3[C@H]4CCC(C4)[C@H]3C2)ccc1Cl | inactive |  | 
40 | CC(=O)NC1(c2cccc(F)c2)CCN(CC[C@@]2(c3ccc(Cl)c(Cl)c3)CN(c3ccccc3)C(=O)CO2)CC1 | inactive |  | 

The compounds below were run against Acetylcholinesterase (Homo sapiens) (UniProt P22303) (assay: Acetylcholinesterase (AChE) small molecule antagonists: enzyme-based qHTS assay (AID 1347397; also: nearly all actives have a fitted effect of over 55% in size)). Details: Potency: AChE enzyme activity inhibition; outcome: AChE enzyme activity inhibition; series mostly up to 115 µM.
Summary of the method: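 Colorimetric DTNB read-out of thiocholine released from acetylthiocholine by recombinant human AChE (50 mU/mL as dispensed). Compounds were preincubated 30 min at RT before substrate/DTNB addition, with a 10 min RT reaction.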

Row | Structure (SMILES) | Potency | activity change, negative = inhibition | outcome
41 | Cc1ccc(S(=O)(=O)C(I)I)cc1 | inactive |  | 
42 | Cc1cccn2c(=O)c(-c3nnn[nH]3)cnc12 |  | -2.02% [at 23.6 µM] | 
43 | CCCO | inactive |  | 
44 | CCOC(=O)COC(=O)c1cc(Oc2ccc(C(F)(F)F)cc2Cl)ccc1[N+](=O)[O-] | inactive |  | 
45 | CCC(C)(C)C(=O)O | inactive |  | 
46 | COc1ccc(/C=C/S(=O)(=O)NC(=O)c2ccc(C)cc2Cl)cc1 | inactive |  | 
47 | CC(O)COC(C)(C)C (stereo not given) | inactive |  | 
48 | O=C(O)c1ccccc1-c1ccc(C(F)(F)F)cc1 | inactive |  | 
49 | CC(C)(C)C(=O)/C=C/c1ccc(Cl)cc1 | inactive |  | 
50 | CC(=O)OCCc1ccccc1 | inactive |  | 
51 | O=C1OC(CN2CCOCC2)CN1/N=C/c1ccc([N+](=O)[O-])o1 (stereo not given) | inactive |  | 
52 | N#CCCCC(C#N)CCC#N (stereo not given) | inactive |  | 
53 | COC(=O)CC#N | inactive |  | 
54 | COC(=O)/C=C\C(=O)O | inactive |  | 
55 | CC(C)c1cccc(C(C)C)c1NC(=O)NS(=O)(=O)c1cc(C(C)(C)O)co1 | inactive |  | 
56 | FC(F)OC(Cl)C(F)(F)F (stereo not given) | inactive |  | 
57 | CN1[C@@H]2CC[C@H]1CC(OC(=O)C(O)c1ccccc1)C2 (stereo not given in full) | inactive |  | 
58 | CCCCC(CC)C(=O)OC(C)C (stereo not given) | inactive |  | 
59 | CCc1ccc(C=O)cc1 | inactive |  | 
60 | CC(=O)SCC(CC(=O)c1ccc(C)cc1)C(=O)O (stereo not given) | inactive |  | 

Row | Structure (SMILES) | Potency | activity change, negative = inhibition | outcome
61 | O=C(O)c1c(O)c(-c2ccccc2)nc2ccccc12 | inactive |  | 
62 | CCCCCCCCCCCCCCCCOP(=O)([O-])OCC[N+](C)(C)C | inactive |  | 
63 | O=C(O)/C=C(\CC(=O)O)C(=O)O | inactive |  | 
64 | C=COCCOCCOCCOC=C | inactive |  | 
65 | C1=COCCC1 | inactive |  | 
66 | CC/C=C\CCOC(=O)c1ccccc1 | inactive |  | 
67 | OCCN1CN(CCO)CN(CCO)C1 | inactive |  | 
68 | Oc1cccc2c(O)cccc12 | inactive |  | 
69 | C=C(C)C(=O)OCCCCCCCCCCOC(=O)C(=C)C | inactive |  | 
70 | O=C(CO)[C@@H](O)[C@H](O)[C@@H](O)CO | inactive |  | 
71 | CC(C)(C)C1(CCc2ccc(Cl)cc2)CO1 (stereo not given) | inactive |  | 
72 | CCCC(=O)O[C@]1(C(=O)CCl)[C@@H](C)C[C@H]2[C@@H]3CCC4=CC(=O)C=C[C@]4(C)[C@@]3(F)C(=O)C[C@@]21C | inactive |  | 
73 | CNCCCC1c2ccccc2C=Cc2ccccc21 |  |  | inactive
74 | CCN(CC)C(=O)/C(C#N)=C/c1cc(O)c(O)c([N+](=O)[O-])c1 | inactive |  | 
75 | Cc1cc(S(=O)(=O)O)ccc1N=Nc1c(O)ccc2ccccc12 | inactive |  | 
76 | CCC(=O)O[C@]1(C(=O)COC)[C@@H](C)C[C@H]2[C@@H]3CCC4=CC(=O)C=C[C@]4(C)C3(F)[C@@H](O)C[C@@]21C (stereo not given in full) | inactive |  | 
77 | C[C@H]1O[C@@H](O[C@H]2CC[C@@]3(C)[C@H](CC[C@@H]4[C@@H]3C[C@@H](O)[C@]3(C)[C@@H](C5=CC(=O)OC5)CC[C@]43O)C2)C[C@H](O)[C@@H]1O[C@H]1C[C@H](O)[C@H](O[C@H]2C[C@H](O)[C@H](O[C@@H]3O[C@H](CO)[C@@H](O)[C@H](O)[C@H]3O)[C@@H](C)O2)[C@@H](C)O1 | inactive |  | 
78 | COC(=O)c1ccc(NC(C)=O)cc1OC | inactive |  | 
79 | NS(=O)(=O)c1cc(C(=O)NN2C[C@H]3[C@H]4CCC(C4)[C@H]3C2)ccc1Cl | inactive |  | 
80 | CC(=O)NC1(c2cccc(F)c2)CCN(CC[C@@]2(c3ccc(Cl)c(Cl)c3)CN(c3ccccc3)C(=O)CO2)CC1 | inactive |  | 
